# Test results reported in PubChem BioAssay AID1159580 (chemical genetic matrix, 2015).
# “And” between values parts separate entries of the source, which are not always exact repeats. Equal values may be shown once. The whole screen tested about 5,500 compounds, of which about 2,000 (36%) were called active. Not shown: some 18% with an inconclusive outcome. The list shows a part of the results. Unmarked numbers belong to inactive results. No stated cut-off is given here; in the data, active means normalized growth mostly below about 0.91 (no sharp cut-off); inconclusive means no clear call, values can overlap the other calls; inactive means mostly above about 0.92.
# Assay: chemical genetic growth profiling, strain panel (AID 1159580);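 further: tested at 20 µM; growth read once vehicle control cultures reached saturation at 30 °C; 1 = growth at the plate median or of vehicle wells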
# Conditions: S. cerevisiae deletion strains, growth OD
compound,measurement,setting,value
COc1ccc([C@H]2COc3c(ccc(O)c3OC)C2)c(OC)c1O,normalized growth,"locus YAL021C, strain ccr4, stronger effect = lower value",0.984
same,normalized growth,"locus YAL026C, strain drs2, stronger effect = lower value",0.975
same,normalized growth,"locus YAL030W, strain snc1, stronger effect = lower value",0.992
same,normalized growth,"locus YBL061C, strain skt5, stronger effect = lower value",0.989
same,normalized growth,"locus YBR009C, strain hhf1, stronger effect = lower value",0.976
same,normalized growth,"locus YBR021W, strain FUR4, stronger effect = lower value",1.11
same,normalized growth,"locus YBR023C, strain chs3, stronger effect = lower value",0.985
same,normalized growth,"locus YBR171W, strain sec66, stronger effect = lower value",0.969
same,normalized growth,"locus YBR229C, strain ROT2, stronger effect = lower value",0.947
same,normalized growth,"locus YBR231C, strain swc5, stronger effect = lower value",0.988
same,normalized growth,"locus YBR279W, strain paf1, stronger effect = lower value",0.984
same,normalized growth,"locus YCL011C, strain gbp2, stronger effect = lower value",0.972
same,normalized growth,"locus YCL016C, strain dcc1, stronger effect = lower value",0.989
same,normalized growth,"locus YCL029C, strain bik1, stronger effect = lower value",0.993
same,normalized growth,"locus YCL061C, strain MRC1, stronger effect = lower value",0.968
same,normalized growth,"locus YCL069W, strain vba3, stronger effect = lower value",0.988
same,normalized growth,"locus YCR088W, strain abp1, stronger effect = lower value",0.984
same,normalized growth,"locus YDL005C, strain med2, stronger effect = lower value",0.975
same,normalized growth,"locus YDL035C, strain GPR1, stronger effect = lower value",0.998
same,normalized growth,"locus YDL040C, strain nat1, stronger effect = lower value",0.991
same,normalized growth,"locus YDL074C, strain BRE1, stronger effect = lower value",1.02
same,normalized growth,"locus YDL101C, strain DUN1, stronger effect = lower value",0.978
same,normalized growth,"locus YDL185W, strain tfp1, stronger effect = lower value",0.946
same,normalized growth,"locus YDL192W, strain arf1, stronger effect = lower value",0.971
same,normalized growth,"locus YDR001C, strain nth1, stronger effect = lower value",0.986
same,normalized growth,"locus YDR069C, strain doa4, stronger effect = lower value",0.979
same,normalized growth,"locus YDR101C, strain arx1, stronger effect = lower value",0.969
same,normalized growth,"locus YDR137W, strain rgp1, stronger effect = lower value",0.828 (active)
same,normalized growth,"locus YDR159W, strain sac3, stronger effect = lower value",0.974
same,normalized growth,"locus YDR162C, strain NBP2, stronger effect = lower value",0.943
same,normalized growth,"locus YDR195W, strain ref2",1
same,normalized growth,"locus YDR297W, strain sur2, stronger effect = lower value",0.98
same,normalized growth,"locus YDR318W, strain mcm21, stronger effect = lower value",0.986
same,normalized growth,"locus YDR334W, strain swr1, stronger effect = lower value",0.962
same,normalized growth,"locus YDR335W, strain msn5, stronger effect = lower value",0.98
same,normalized growth,"locus YDR388W, stronger effect = lower value",0.995
same,normalized growth,"locus YDR392W, strain spt3, stronger effect = lower value",0.926
same,normalized growth,"locus YDR502C, strain sam2, stronger effect = lower value",0.977
same,normalized growth,"locus YEL003W, strain gim4, stronger effect = lower value",0.976
same,normalized growth,"locus YEL037C, strain rad23, stronger effect = lower value",0.992
same,normalized growth,"locus YEL061C, strain CIN8 (second series), stronger effect = lower value",0.973
same,normalized growth,"locus YEL061C, strain CIN8, stronger effect = lower value",0.985
same,normalized growth,"locus YER015W, strain faa2, stronger effect = lower value",0.989
same,normalized growth,"locus YER016W, strain bim1, stronger effect = lower value",0.983
same,normalized growth,"locus YER110C, stronger effect = lower value",0.962
same,normalized growth,"locus YER111C, strain swi4, stronger effect = lower value",0.983
same,normalized growth,"locus YER155C, strain BEM2 (second series), stronger effect = lower value",0.988
same,normalized growth,"locus YER155C, strain BEM2, stronger effect = lower value",1.01
same,normalized growth,"locus YER167W, strain BCK2, stronger effect = lower value",1
same,normalized growth,"locus YFR010W, strain ubp6, stronger effect = lower value",0.957
same,normalized growth,"locus YGL078C, strain dbp3, stronger effect = lower value",0.978
same,normalized growth,"locus YGL086W, strain mad1, stronger effect = lower value",0.994
same,normalized growth,"locus YGL167C, strain pmr1, stronger effect = lower value",0.981
same,normalized growth,"locus YGL173C, strain kem1, stronger effect = lower value",0.977
same,normalized growth,"locus YGL227W, strain vid30, stronger effect = lower value",0.988
same,normalized growth,"locus YGL240W, strain doc1, stronger effect = lower value",0.978
same,normalized growth,"locus YGL248W, strain PDE1, stronger effect = lower value",0.985
same,normalized growth,"locus YGL253W, strain hxk2, stronger effect = lower value",0.997
same,normalized growth,"locus YGR078C, strain PAC10, stronger effect = lower value",0.989
same,normalized growth,"locus YGR135W, strain pre9, stronger effect = lower value",0.986
same,normalized growth,"locus YGR229C, strain SMI1, stronger effect = lower value",0.987
same,normalized growth,"locus YGR252W, strain gcn5, stronger effect = lower value",1.03
same,normalized growth,"locus YHR013C, strain ard1, stronger effect = lower value",0.978
same,normalized growth,"locus YHR027C, strain rpn1, stronger effect = lower value",0.978
same,normalized growth,"locus YHR030C, strain SLT2, stronger effect = lower value",1
same,normalized growth,"locus YHR079C, strain IRE1 (second series), stronger effect = lower value",0.997
same,normalized growth,"locus YHR079C, strain IRE1, stronger effect = lower value",1.02
same,normalized growth,"locus YHR094C, strain hxt1, stronger effect = lower value",0.98
same,normalized growth,"locus YHR129C, strain ARP1, stronger effect = lower value",1.01
same,normalized growth,"locus YHR142W, strain chs7, stronger effect = lower value",0.968
same,normalized growth,"locus YHR200W, strain rpn10, stronger effect = lower value",0.967
same,normalized growth,"locus YIL066C, strain RNR3, stronger effect = lower value",0.975
same,normalized growth,"locus YIL073C, strain SPO22, stronger effect = lower value",0.924
same,normalized growth,"locus YIL125W, strain kgd1, stronger effect = lower value",0.987
same,normalized growth,"locus YIR030C, strain dcg1, stronger effect = lower value",1
same,normalized growth,"locus YJL092W, strain hpr5, stronger effect = lower value",0.977
same,normalized growth,"locus YJL095W, strain BCK1 (second series), stronger effect = lower value",0.995
same,normalized growth,"locus YJL095W, strain BCK1, stronger effect = lower value",0.98 and 1.03
same,normalized growth,"locus YJL115W, strain asf1, stronger effect = lower value",0.967
same,normalized growth,"locus YJL129C, strain trk1, stronger effect = lower value",0.977
same,normalized growth,"locus YJL134W, strain LCB3, stronger effect = lower value",0.994
same,normalized growth,"locus YJL154C, strain vps35, stronger effect = lower value",0.983
same,normalized growth,"locus YJL164C, strain tpk1, stronger effect = lower value",0.967
same,normalized growth,"locus YJL166W, strain qcr8, stronger effect = lower value",0.993
same,normalized growth,"locus YJL168C, strain set2, stronger effect = lower value",0.989
same,normalized growth,"locus YJL187C, strain SWE1 (second series), stronger effect = lower value",0.981
same,normalized growth,"locus YJL187C, strain SWE1, stronger effect = lower value",0.991
same,normalized growth,"locus YJR043C, strain POL32, stronger effect = lower value",0.987
same,normalized growth,"locus YJR066W, strain TOR1, stronger effect = lower value",1.01
same,normalized growth,"locus YJR075W, strain HOC1, stronger effect = lower value",0.969
same,normalized growth,"locus YKL009W, strain mrt4, stronger effect = lower value",0.977
same,normalized growth,"locus YKL068W, stronger effect = lower value",0.973
same,normalized growth,"locus YKL085W, strain MDH1 (second series), stronger effect = lower value",0.974
same,normalized growth,"locus YKL085W, strain MDH1, stronger effect = lower value",0.974
same,normalized growth,"locus YKL160W, strain elf1, stronger effect = lower value",0.986
same,normalized growth,"locus YKL190W, strain CNB1, stronger effect = lower value",0.991
same,normalized growth,"locus YKR001C, strain vps1, stronger effect = lower value",1
same,normalized growth,"locus YKR026C, strain gcn3, stronger effect = lower value",0.982
same,normalized growth,"locus YKR091W, strain srl3, stronger effect = lower value",0.992
same,normalized growth,"locus YLL001W, strain dnm1, stronger effect = lower value",0.978
same,normalized growth,"locus YLL026W, stronger effect = lower value",0.994
same,normalized growth,"locus YLL041C, strain sdh2, stronger effect = lower value",0.98
same,normalized growth,"locus YLR027C, strain aat2, stronger effect = lower value",1
same,normalized growth,"locus YLR039C, strain RIC1, stronger effect = lower value",0.953
same,normalized growth,"locus YLR058C, strain SHM2, stronger effect = lower value",0.98
same,normalized growth,"locus YLR102C, strain apc9, stronger effect = lower value",0.997
same,normalized growth,"locus YLR113W, strain HOG1, stronger effect = lower value",0.969
same,normalized growth,"locus YLR221C, strain rsa3, stronger effect = lower value",0.993
same,normalized growth,"locus YLR258W, strain gsy2, stronger effect = lower value",0.992
same,normalized growth,"locus YLR262C, strain YPT6 (second series), stronger effect = lower value",0.912
same,normalized growth,"locus YLR262C, strain YPT6, stronger effect = lower value",0.939
same,normalized growth,"locus YLR268W, strain sec22, stronger effect = lower value",0.99
same,normalized growth,"locus YLR320W, strain mms22, stronger effect = lower value",0.987
same,normalized growth,"locus YLR330W, strain CHS5, stronger effect = lower value",1
same,normalized growth,"locus YLR342W, strain FKS1 (second series), stronger effect = lower value",1.05
same,normalized growth,"locus YLR342W, strain FKS1, stronger effect = lower value",0.989
same,normalized growth,"locus YLR357W, strain rsc2, stronger effect = lower value",0.978
same,normalized growth,"locus YLR370C, strain arc18, stronger effect = lower value",0.977
same,normalized growth,"locus YLR371W, strain rom2, stronger effect = lower value",0.994
same,normalized growth,"locus YLR384C, strain iki3, stronger effect = lower value",0.995
same,normalized growth,"locus YLR418C, strain cdc73, stronger effect = lower value",1
same,normalized growth,"locus YML016C, strain PPZ1, stronger effect = lower value",0.995
same,normalized growth,"locus YML032C, strain rad52, stronger effect = lower value",0.993
same,normalized growth,"locus YML120C, strain ndi1, stronger effect = lower value",0.979
same,normalized growth,"locus YML124C, strain tub3, stronger effect = lower value",0.974
same,normalized growth,"locus YMR058W, strain fet3, stronger effect = lower value",0.97
same,normalized growth,"locus YMR078C, strain ctf18, stronger effect = lower value",0.99
same,normalized growth,"locus YMR125W, strain sto1, stronger effect = lower value",0.979
same,normalized growth,"locus YMR129W, stronger effect = lower value",0.977
same,normalized growth,"locus YMR205C, strain PFK2, stronger effect = lower value",0.978
same,normalized growth,"locus YMR223W, strain ubp8, stronger effect = lower value",0.972
same,normalized growth,"locus YMR231W, strain pep5, stronger effect = lower value",0.996
same,normalized growth,"locus YMR307W, strain GAS1, stronger effect = lower value",1.09
same,normalized growth,"locus YNL067W, strain RPL9B, stronger effect = lower value",0.996
same,normalized growth,"locus YNL071W, strain lat1, stronger effect = lower value",0.982
same,normalized growth,"locus YNL183C, strain NPR1, stronger effect = lower value",0.974
same,normalized growth,"locus YNL209W, strain ssb2, stronger effect = lower value",0.987
same,normalized growth,"locus YNL233W, strain BNI4, stronger effect = lower value",0.996
same,normalized growth,"locus YNL248C, strain rpa49, stronger effect = lower value",0.977
same,normalized growth,"locus YNL250W, strain rad50, stronger effect = lower value",0.968
same,normalized growth,"locus YNL271C, strain bni1, stronger effect = lower value",0.979
same,normalized growth,"locus YNL298W, strain CLA4, stronger effect = lower value",0.975
same,normalized growth,"locus YNL307C, strain MCK1, stronger effect = lower value",0.986
same,normalized growth,"locus YNL322C, strain KRE1 (second series), stronger effect = lower value",0.991
same,normalized growth,"locus YNR049C, strain mso1, stronger effect = lower value",0.995
same,normalized growth,"locus YNR052C, strain pop2, stronger effect = lower value",0.996
same,normalized growth,"locus YOL006C, strain TOP1, stronger effect = lower value",1.1
same,normalized growth,"locus YOL012C, strain htz1",0.955
same,normalized growth,"locus YOL147C, strain pex11, stronger effect = lower value",0.995
same,normalized growth,"locus YOR001W, strain rrp6, stronger effect = lower value",0.986
same,normalized growth,"locus YOR061W, strain CKA2, stronger effect = lower value",0.966
same,normalized growth,"locus YOR069W, strain VPS5, stronger effect = lower value",0.999
same,normalized growth,"locus YOR070C, strain gyp1, stronger effect = lower value",0.988
same,normalized growth,"locus YOR080W, strain dia2, stronger effect = lower value",0.988
same,normalized growth,"locus YOR083W, strain WHI5, stronger effect = lower value",0.985
same,normalized growth,"locus YOR106W, strain vam3, stronger effect = lower value",0.976
same,normalized growth,"locus YOR136W, strain idh2, stronger effect = lower value",0.978
same,normalized growth,"locus YOR144C, strain elg1, stronger effect = lower value",0.983
same,normalized growth,"locus YOR184W, strain ser1, stronger effect = lower value",0.956
same,normalized growth,"locus YOR231W, strain MKK1, stronger effect = lower value",1.03
same,normalized growth,"locus YOR265W, strain rbl2, stronger effect = lower value",0.994
same,normalized growth,"locus YOR270C, strain vph1, stronger effect = lower value",0.933
same,normalized growth,"locus YOR290C, strain snf2, stronger effect = lower value",0.966
same,normalized growth,"locus YOR316C, strain cot1, stronger effect = lower value",0.981
same,normalized growth,"locus YPL051W, strain arl3, stronger effect = lower value",0.995
same,normalized growth,"locus YPL055C, strain LGE1, stronger effect = lower value",1.01
same,normalized growth,"locus YPL078C, strain atp4, stronger effect = lower value",0.986
same,normalized growth,"locus YPL106C, strain sse1, stronger effect = lower value",0.989
same,normalized growth,"locus YPL240C, strain hsp82, stronger effect = lower value",0.963
same,normalized growth,"locus YPL241C, strain CIN2, stronger effect = lower value",0.958
same,normalized growth,"locus YPL256C, strain CLN2, stronger effect = lower value",1.03
same,normalized growth,"locus YPR119W, strain clb2, stronger effect = lower value",0.978
same,normalized growth,"locus YPR141C, strain kar3, stronger effect = lower value",0.979
same,normalized growth,"locus YPR163C, strain tif3, stronger effect = lower value",0.981
same,normalized growth,"locus YPR167C, strain met16, stronger effect = lower value",1
same,normalized growth,"strain wtn01, stronger effect = lower value",0.981
